Results as given in PubChem BioAssay AID1159580 (chemical genetic matrix, 2015).
Where “and” joins values, the source holds several entries; their conditions need not be identical. Equal values may be shown once. Hit rate of the full screen: of about 5,500 compounds, about 2,000 (36%) were called active. Inconclusive results (about 18%) are left out. Rule as the data show it: active = normalized growth mostly below about 0.91 (no sharp cut-off); inconclusive = no clear call, values can overlap the other calls; inactive = mostly above about 0.92. This is one part of the list.

Experiment: chemical genetic growth profiling, strain panel (AID 1159580);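 also: tested at 20 µM; growth read once vehicle control cultures reached saturation at 30 °C; 1 = growth at the plate median or of vehicle wells; lower values mean less growth of the strain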
Settings: S. cerevisiae deletion strains, growth OD

Measured: normalized growth

ClC1C(Cl)C(Cl)C(Cl)C(Cl)C1Cl (stereo unspecified)
active: locus YBR009C, strain hhf1, stronger effect = lower value 0.831 | locus YCL016C, strain dcc1, stronger effect = lower value 0.898 | locus YCL029C, strain bik1, stronger effect = lower value 0.906 | locus YCL061C, strain MRC1, stronger effect = lower value 0.894 | locus YDR137W, strain rgp1, stronger effect = lower value 0.606 | locus YDR159W, strain sac3, stronger effect = lower value 0.703 | locus YDR392W, strain spt3, stronger effect = lower value 0.295 | locus YER155C, strain BEM2 (second series), stronger effect = lower value 0.306 | locus YER167W, strain BCK2, stronger effect = lower value 0.84 | locus YGL240W, strain doc1, stronger effect = lower value 0.774 | locus YHR094C, strain hxt1, stronger effect = lower value 0.923 | locus YHR142W, strain chs7, stronger effect = lower value 0.805 | locus YIL125W, strain kgd1, stronger effect = lower value 0.906 | locus YJL129C, strain trk1, stronger effect = lower value 0.783 | locus YJL166W, strain qcr8, stronger effect = lower value 0.728
inactive: locus YAL013W, strain DEP1, stronger effect = lower value 0.981 | locus YAL021C, strain ccr4, stronger effect = lower value 0.997 | locus YAL026C, strain drs2, stronger effect = lower value 0.988 | locus YAL030W, strain snc1, stronger effect = lower value 0.98 | locus YBL061C, strain skt5, stronger effect = lower value 0.965 | locus YBR021W, strain FUR4, stronger effect = lower value 0.985 | locus YBR023C, strain chs3, stronger effect = lower value 0.965 | locus YBR171W, strain sec66, stronger effect = lower value 0.956 | locus YBR229C, strain ROT2, stronger effect = lower value 0.962 | locus YBR231C, strain swc5, stronger effect = lower value 0.913 | locus YBR279W, strain paf1, stronger effect = lower value 0.971 | locus YCL011C, strain gbp2, stronger effect = lower value 0.931 | locus YCL069W, strain vba3, stronger effect = lower value 0.986 | locus YCR088W, strain abp1, stronger effect = lower value 0.965 | locus YDL005C, strain med2, stronger effect = lower value 1.01 | locus YDL035C, strain GPR1, stronger effect = lower value 0.976 | locus YDL040C, strain nat1, stronger effect = lower value 0.986 | locus YDL074C, strain BRE1, stronger effect = lower value 0.939 | locus YDL101C, strain DUN1, stronger effect = lower value 0.964 | locus YDL134C, strain PPH21, stronger effect = lower value 0.963 | locus YDL185W, strain tfp1, stronger effect = lower value 0.926 | locus YDL192W, strain arf1, stronger effect = lower value 0.942 | locus YDR001C, strain nth1, stronger effect = lower value 0.964 | locus YDR069C, strain doa4, stronger effect = lower value 0.989 | locus YDR101C, strain arx1, stronger effect = lower value 0.956 | locus YDR150W, strain NUM1, stronger effect = lower value 0.942 | locus YDR162C, strain NBP2, stronger effect = lower value 0.969 | locus YDR195W, strain ref2 1.07 | locus YDR297W, strain sur2, stronger effect = lower value 0.97 | locus YDR318W, strain mcm21, stronger effect = lower value 0.926 | locus YDR334W, strain swr1, stronger effect = lower value 0.976 | locus YDR335W, strain msn5, stronger effect = lower value 1 | locus YDR388W, stronger effect = lower value 0.935 | locus YDR502C, strain sam2, stronger effect = lower value 0.937 | locus YEL003W, strain gim4, stronger effect = lower value 0.982 | locus YEL037C, strain rad23, stronger effect = lower value 0.973 | locus YEL061C, strain CIN8 (second series), stronger effect = lower value 0.99 | locus YEL061C, strain CIN8, stronger effect = lower value 0.953 | locus YER015W, strain faa2, stronger effect = lower value 0.982 | locus YER016W, strain bim1, stronger effect = lower value 0.98 | locus YER110C, stronger effect = lower value 0.935 | locus YER111C, strain swi4, stronger effect = lower value 0.933 | locus YER155C, strain BEM2, stronger effect = lower value 0.959 | locus YFR010W, strain ubp6, stronger effect = lower value 0.983 | locus YGL078C, strain dbp3, stronger effect = lower value 0.933 | locus YGL086W, strain mad1, stronger effect = lower value 0.933 | locus YGL167C, strain pmr1, stronger effect = lower value 0.974 | locus YGL173C, strain kem1, stronger effect = lower value 0.96 | locus YGL227W, strain vid30, stronger effect = lower value 0.954 | locus YGL248W, strain PDE1, stronger effect = lower value 0.954 | locus YGL253W, strain hxk2, stronger effect = lower value 0.976 | locus YGR078C, strain PAC10, stronger effect = lower value 0.954 | locus YGR135W, strain pre9, stronger effect = lower value 0.947 | locus YGR229C, strain SMI1, stronger effect = lower value 0.954 | locus YGR252W, strain gcn5, stronger effect = lower value 1.12 | locus YHR013C, strain ard1, stronger effect = lower value 0.866 | locus YHR027C, strain rpn1, stronger effect = lower value 0.988 | locus YHR030C, strain SLT2, stronger effect = lower value 0.945 and 0.982 | locus YHR079C, strain IRE1 (second series), stronger effect = lower value 0.927 | locus YHR079C, strain IRE1, stronger effect = lower value 0.985 | locus YHR129C, strain ARP1, stronger effect = lower value 0.958 | locus YHR200W, strain rpn10, stronger effect = lower value 0.922 | locus YIL066C, strain RNR3, stronger effect = lower value 0.955 | locus YIL073C, strain SPO22, stronger effect = lower value 0.906 | locus YIR030C, strain dcg1, stronger effect = lower value 0.945 | locus YJL092W, strain hpr5, stronger effect = lower value 0.95 | locus YJL095W, strain BCK1 (second series), stronger effect = lower value 0.931 | locus YJL095W, strain BCK1, stronger effect = lower value 0.871 and 0.984 | locus YJL115W, strain asf1, stronger effect = lower value 1.01 | locus YJL134W, strain LCB3, stronger effect = lower value 0.955 | locus YJL154C, strain vps35, stronger effect = lower value 0.982 | locus YJL164C, strain tpk1, stronger effect = lower value 0.925 | locus YJL168C, strain set2, stronger effect = lower value 0.943 | locus YJL187C, strain SWE1 (second series), stronger effect = lower value 0.959 | locus YJR043C, strain POL32, stronger effect = lower value 0.965 | locus YJR066W, strain TOR1, stronger effect = lower value 0.939
